Data published in PubChem BioAssay.
Activity calls are given as the source filed them.

Key:
Albumin (Bos taurus) = Albumin (Bos taurus) (UniProt P02769); assay: compounds binding labelled BSA control protein – biochemical, small-molecule microarray, Alexa647 label, 635/667 nm fluorescence, artefact control for SMM control protein annotation, profiling panel (AID 1118); conditions: BSA-A647 binding, fluorescence 635 nm, higher = more signal;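 further: score merges 667 nm emission intensity and signal-to-noise per printed compound spot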
Sequence of Albumin (Bos taurus) (P02769 whole entry, looked up): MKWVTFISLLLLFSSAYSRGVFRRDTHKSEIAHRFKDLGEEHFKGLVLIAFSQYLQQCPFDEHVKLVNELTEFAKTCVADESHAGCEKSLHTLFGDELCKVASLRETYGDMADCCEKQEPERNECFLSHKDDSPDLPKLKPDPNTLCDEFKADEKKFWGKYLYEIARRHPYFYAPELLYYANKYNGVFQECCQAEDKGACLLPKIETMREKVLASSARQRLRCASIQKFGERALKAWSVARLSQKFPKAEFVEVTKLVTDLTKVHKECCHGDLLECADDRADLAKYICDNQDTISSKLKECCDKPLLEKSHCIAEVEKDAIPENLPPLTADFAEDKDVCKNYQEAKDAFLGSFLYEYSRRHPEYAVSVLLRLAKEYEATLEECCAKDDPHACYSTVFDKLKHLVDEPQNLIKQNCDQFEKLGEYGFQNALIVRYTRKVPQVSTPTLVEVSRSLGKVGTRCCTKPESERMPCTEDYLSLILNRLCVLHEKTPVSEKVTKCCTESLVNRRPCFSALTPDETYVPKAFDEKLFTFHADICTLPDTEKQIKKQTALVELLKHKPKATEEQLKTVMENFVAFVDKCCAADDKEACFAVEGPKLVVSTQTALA

[1] = probe aXIP binding to arrayed compounds – biochemical, NeuroSMM set, 635/667 nm fluorescence, primary screen (AID 1119); conditions: small-molecule microarray, higher = more signal, called active from +8 up or from −8 down;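 further: probe is the protein aXip251-270 applied at 1 µg/mL to compound-printed slides; binding of probe to printed compounds measured as 667 nm fluorescence plus signal to noise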
[2] = probe aNOTCH3 binding on compound microarray – biochemical, small-molecule microarray, 635/667 nm fluorescence, primary screen (AID 1120); conditions: higher = more signal;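 further: probe is a biotin-tagged antibody raised against NOTCH3 rather than NOTCH3 protein; score merges spot fluorescence near 667 nm with spot signal to noise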
[3] = probe aNOTCH2 binding on compound microarray – biochemical, small-molecule microarray, 635/667 nm fluorescence, primary screen (AID 1121); conditions: higher = more signal;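 further: score merges feature fluorescence read at 667 nm with its signal to noise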
[4] = molecular target: Carbonic anhydrase 2 (Homo sapiens) (UniProt P00918); assay: compounds binding carbonic anhydrase 2 – biochemical, small-molecule microarray, Alexa647-labelled CAII, profiling panel (AID 1122); conditions: CAII-A647 binding fluorescence, higher = more signal
[5] = COS7 lysate on small-molecule microarray, probe aHis, 635 nm (AID 1123); conditions: COS7 cell lysate, fluorescence, higher = more signal;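 further: z-score combines 667nm fluorescence intensity with signal-to-noise per printed compound spot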
[6] = probe aLAP1 signal on lysate-treated microarray – cell lysate, small-molecule microarray, COS7 lysate, primary screen (AID 1124); conditions: probe aLAP1, fluorescence, higher = more signal;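 further: lysate comes from COS7 cells expressing LAP1 and is applied at 0.3 µg/mL; score merges spot fluorescence near 667 nm with signal-to-noise over triplicate slides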
Sam68 (KHDRBS1) = assay: compounds binding KHDRBS1 protein – biochemical, small-molecule microarray, 635 nm fluorescence, primary screen (AID 1125); conditions: higher = more signal;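 further: score merges 667 nm channel intensity with signal to noise over triplicate slides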
[7] = system: Chordin-like protein 2 (CHRDL2); assay: compounds binding chordin-like 2 – biochemical, small-molecule microarray, 635 nm fluorescence, primary screen (AID 1126); conditions: fluorescence 635 nm, higher = more signal;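 further: printed compound slides probed with Chrdl2 protein at 4 µg/mL for 1 h at 4 C; score merges 667 nm emission intensity with signal to noise over three replicate slides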
[8] = molecular target: Concanavalin-A (Canavalia ensiformis) (UniProt P02866); assay: compounds binding concanavalin A lectin – biochemical, small-molecule microarray, Alexa647 label, 635 nm, artefact control for SMM control protein annotation, primary screen (AID 1127); conditions: ConA-A647 binding fluorescence, higher = more signal;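 further: z combines 667 nm emission intensity with signal-to-noise across three replicate slides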
Sequence of Concanavalin-A (Canavalia ensiformis) (P02866 whole entry, looked up): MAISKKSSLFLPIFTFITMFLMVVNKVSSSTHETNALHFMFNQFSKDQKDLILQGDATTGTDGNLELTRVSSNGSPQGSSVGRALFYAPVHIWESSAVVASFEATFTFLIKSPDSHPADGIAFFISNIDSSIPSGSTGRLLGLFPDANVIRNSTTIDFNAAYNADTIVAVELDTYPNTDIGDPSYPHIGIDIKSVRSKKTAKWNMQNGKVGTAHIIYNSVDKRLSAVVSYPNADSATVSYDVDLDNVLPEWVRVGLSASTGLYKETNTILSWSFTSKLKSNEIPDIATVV

| Structure (SMILES) | composite z-score (Albumin (Bos taurus)) | composite Z-score [1] | composite z-score [2] | composite z-score [3] | composite z-score [4] | composite z-score [5] | composite z-score [6] | composite z-score (Sam68 (KHDRBS1)) | composite z-score [7] | composite z-score [8] |
| --- | --- | --- | --- | --- | --- | --- | --- | --- | --- | --- |
| CCOC(=O)C[C@H]1[C@H](OC(=O)c2ccc(C(=O)c3ccccc3)cc2)[C@@H](NC(=O)C2CCCCC2)c2cc(OCCCO)ccc2N1C(=O)c1ccc2ccccc2n1 | 0.534 | -0.482 (inactive) | -0.0647 | -0.102 | 0.0738 | 1.05 | -0.0375 | 1.31 | 0.24 | 0.955 |
| NC(=O)NCC#Cc1ccc2c(c1)[C@]1(C(=O)N2)[C@H](c2ccccc2OCCO)N2[C@H](c3ccccc3)[C@H](c3ccccc3)OC(=O)[C@H]2[C@@H]1C(=O)NC[C@H](O)c1ccccc1 | 0.63 | -0.17 (inactive) | -0.143 | -0.103 | 0.582 | 1.19 | 0.428 | 0.026 | -0.501 | 0.68 |
| O=C1OCCC/C=C\[C@H]2OC34C=CCN(c5ccc6ccccc6c5)C(=O)[C@H]3N(CCO)C(=O)[C@@H]4C12 (stereo not given in full) | -1.75 | 0.278 (inactive) | -0.355 | -0.213 | 0.959 | -0.237 | 1.48 | -0.359 | -2.13 | -1.39 |
| O=C1N(CCS(=O)(=O)c2ccccc2)c2ccccc2[C@H]2OC(c3ccc(OCCCO)cc3)=N[C@@]12Cc1ccccc1 | -0.154 | 1.47 (inactive) | 0.146 | 0.087 | 0.555 | 2.93 | 0.991 | 1.29 | 1.4 | 1.14 |
| COCCOC(=O)N1C(=O)[C@@]2(c3cc(C#CC4=CCCCC4)ccc31)[C@H](c1ccccc1OCCO)N1[C@H](c3ccccc3)[C@H](c3ccccc3)OC(=O)[C@H]1[C@@H]2C(=O)NC[C@H](O)c1ccccc1 | -0.185 | 0.511 (inactive) | 0.463 | -0.118 | 0.409 | 1.53 | 0.661 | 1.3 | 0.715 | 1.14 |
| CCCN1C(=O)[C@]2(Cc3ccccc31)N=C(c1ccc(OCCCO)cc1)O[C@@H]2c1ccccc1 | -0.0671 | 0.0068 (inactive) | 0.247 | -0.125 | 0.625 | 2.19 | 0.402 | 1.24 | -0.184 | 0.884 |
| CC(C)C(CO)N1C(=O)[C@@H]2[C@H]3C(=O)OCC=C[C@H]3OC23C=CCN(c2ccc(Cl)cc2)C(=O)[C@@H]13 (stereo not given in full) | -1.26 | -0.268 (inactive) | -0.171 | -0.117 | 0.839 | -0.372 | -0.364 | 0.0729 | -0.847 | -0.842 |
| C#Cc1cc2ccccc2oc1=O | 0.683 | 0.207 (inactive) | -0.437 | -0.126 | 0.637 | 0.688 | 0.216 | 0.343 | -2.62 | -0.486 |
| COCCOC(=O)N1C(=O)[C@@]2(c3cc(C#CCCO)ccc31)[C@H](c1ccc(OCCO)cc1)N1[C@H](c3ccccc3)[C@H](c3ccccc3)OC(=O)[C@H]1[C@@H]2C(=O)Nc1nc2ccccc2s1 | 0.648 | -0.22 (inactive) | 0.0556 | 0.02 | 0.406 | 0.556 | 0.559 | 1.31 | 0.27 | 1.13 |
| CCCCN1CC=CC23O[C@@H]4/C=C\CCCOC(=O)C4[C@H]2C(=O)N(CCO)[C@@H]3C1=O (stereo not given in full) | 0.634 | 0.257 (inactive) | -0.426 | -0.161 | 0.321 | 1.1 | -0.0065 | 0.109 | -1.08 | -0.557 |
| C=CC[C@@H](OC(=O)Nc1ccc(OC)cc1)c1ccc(O)c(F)c1 | 0.66 | 0.683 (inactive) | -0.266 | -0.153 | 0.493 | 1.93 | 0.738 | -0.56 | -0.861 | -0.9 |
| C=CCNC(=O)[C@H]1[C@@H]2C(=O)O[C@@H](c3ccccc3)[C@@H](c3ccccc3)N2[C@@H](c2ccccc2OCCO)[C@]12C(=O)N(C(=O)OCCOC)c1ccc(C#CC3(O)CCCCCC3)cc12 | 0.604 | 0.359 (inactive) | 0.0225 | 0.0018 | 0.309 | 1.79 | 1.05 | 1.29 | 0.174 | 0.815 |
| CC(C)[Si](C#C[Si](C(C)C)(C(C)C)C(C)C)(O[C@H](c1ccccc1)c1cn(Cc2ccccc2)nn1)C(C)C | -0.0062 | -0.058 (inactive) | 0.143 | -0.146 | 0.237 | -0.366 | -0.0307 | 1.02 | 0.511 | 0.135 |
| CC[C@@H]1O[Si](C(C)C)(C(C)C)c2c1cc(-c1cc(C)c(OC)c(C)c1)nc2-c1ccc(Oc2ccccc2)cc1 | -0.145 | -0.837 (inactive) | -0.0967 | -0.141 | -0.272 | 0.133 | -0.006 | -0.807 | -0.77 | -0.0734 |
| O=C1N(Cc2ccccc2)c2ccccc2C[C@]12N=C(c1ccc(OCCCO)cc1)O[C@@H]2c1ccccc1 | 0.185 | 0.109 (inactive) | 0.0203 | -0.161 | 0.529 | 1.86 | 0.274 | 0.48 | 0.441 | 1.02 |
| CN(C)C(=O)[C@]1(Cc2ccccc2CN=[N+]=[N-])N=C(c2ccc(OCCCO)cc2)O[C@@H]1c1ccccc1 | 0.349 | -0.4 (inactive) | 0.113 | -0.0896 | 0.402 | 2.06 | 0.454 | 1.3 | -1.08 | 1.04 |
| CO[C@H]1O[C@H](CO)[C@@H](OC(=O)Nc2ccc3c(c2)OCO3)[C@H](OC(=O)Nc2ccc3c(c2)OCO3)[C@@H]1OC(=O)Nc1ccc2c(c1)OCO2 | 0.792 | 0.871 (inactive) | 0.0789 | -0.0349 | 0.572 | 2.51 | 0.943 | 1.31 | 0.12 | 0.954 |
